A selection: hits, their analogues and other compounds. The true share with any hit is near 12%.
Sfp PPTase inh: blocks B. subtilis Sfp PPTase activity; Q9F4F7; Biochemical Sfp PPTase activity, qHTS; Potency, µM, hits mostly inhibitors; actives 3.5% (n = 310,000);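 further: the enzyme is Sfp with the accession as filed and its product quenches rhodamine fluorescence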
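Compounds were incubated with enzyme (final 15 nM) for 15 min at room temperature before substrate addition started the reaction. Fluorescence at 525 nm excitation, 598 nm emission was recorded immediately and after 30 minutes.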
BAZ2B inh: inhibitors of human BAZ2B bromodomain; Q9UIF8; AlphaScreen BAZ2B-H3K14Ac peptide displacement; Potency, µM (titrated, usually from 114 µM), actives largely listed as inhibitors; actives 4.4% (n = 360,000); AID 504333; further: nearly all actives have a fitted effect of over 60% in size
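In this displacement format the biotinylated H3(5-23) peptide acetylated at Lys14 serves as ligand at 50 nM, with BAZ2B at 50 nM in PBS pH 7.4 containing 0.01% Tween-20. Donor and acceptor beads are 10 ug/mL final.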
L3MBTL1 inh: L3MBTL1 (human) inhibition. Q9Y468. AlphaScreen L3MBTL1–H3K9me1 peptide binding. Potency, µM (top dose mostly 57.1 µM), hits mostly inhibitors. actives 0.66% (n = 230,000); further: nearly all actives have a fitted effect of over 60% in size
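AlphaScreen assay: L3MBTL1 (50 nM final) was preincubated 30 min at room temperature with biotinylated H3(1-15)K9me1 peptide (75 nM final), then 30 min with library compounds; streptavidin donor and nickel chelate acceptor beads (10 ug/mL final) added, 30 min dark.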
G9a inh: G9a (human) methyltransferase inhibition | Potency, µM (series often up to 102 µM), usual class: inhibitors | AID 504332 | Q96KQ7 | G9a H3K9 monomethylation, AlphaScreen, 2 h | actives 8.8% (n = 350,000); further: nearly all actives have a fitted effect of over 75% in size
Target sequence (Q96KQ7 913-1193 limits assumed): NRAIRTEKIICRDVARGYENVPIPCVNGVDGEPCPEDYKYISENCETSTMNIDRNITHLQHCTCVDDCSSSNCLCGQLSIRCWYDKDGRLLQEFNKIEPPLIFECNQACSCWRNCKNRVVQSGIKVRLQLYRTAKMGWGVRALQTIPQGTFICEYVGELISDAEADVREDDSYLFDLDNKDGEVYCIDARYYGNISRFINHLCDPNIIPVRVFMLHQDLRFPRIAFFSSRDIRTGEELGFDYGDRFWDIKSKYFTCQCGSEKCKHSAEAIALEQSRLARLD
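Chemiluminescent proximity detection of H3K9 monomethylation, read after 10 min bead incubation in the dark. Reaction: 20 nM G9a, 500 nM biotin-H3K9 peptide, 20 uM SAM cofactor, 2 h, room temperature, following 15 min enzyme-compound preincubation.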
JMJD2A Tudor: JMJD2A Tudor domain (human) inhibition. O75164. AlphaScreen JMJD2A-Tudor / H3K4me3 peptide binding. Potency, µM (highest dose often 114 µM), hits mostly inhibitors. actives 4.4% (n = 390,000). AID 504339; further: nearly all actives have a fitted effect of over 50% in size
HP1b chromo inh: blocks HP1-beta chromodomain binding to methylated histone tails. P83916. AlphaScreen HP1-beta / biotin-H3K9me3 peptide binding. Potency, µM (titrated, usually from 114 µM), actives largely listed as inhibitors. actives 0.56% (n = 390,000). AID 540317; further: nearly all actives have a fitted effect of over 70% in size
Target sequence (P83916 whole entry, looked up): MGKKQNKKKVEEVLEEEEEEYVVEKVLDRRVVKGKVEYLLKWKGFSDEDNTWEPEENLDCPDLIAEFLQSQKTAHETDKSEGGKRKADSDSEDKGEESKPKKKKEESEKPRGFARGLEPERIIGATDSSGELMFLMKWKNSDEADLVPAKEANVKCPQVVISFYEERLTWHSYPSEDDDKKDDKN
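Compound inhibition of the preformed complex between 50 nM HP1-beta and 50 nM biotinylated H3K9me3 peptide was read by AlphaScreen. Buffer was PBS pH 7.4 with 0.01% Tween-20. Incubations ran 30 min at room temperature, with 10 ug/mL donor/acceptor beads.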
A number is an active result; 0 = inactive; ? = inconclusive; - = no result given; ! = not active in a repeat; [ ] = remark or other dose. The call rests on the fitted dose curve; in most records, active means well fitted curve in the direction sought with a large enough effect; inconclusive means small, poorly fitted or top-dose-only effect, or another doubt; inactive means no such curve, though single readings can be large; an effect the other way counts as inactive or inconclusive.

SMILES | Sfp PPTase inh | BAZ2B inh | L3MBTL1 inh | G9a inh | JMJD2A Tudor | HP1b chromo inh
Cc1ccc(CNS(=O)(=O)c2c(C)nc3sc(C)cn3c2=O)cc1 | - | 0 | - | 0 | 0 | 0
COc1ccc(OCC(=O)N2CCN(C(=O)c3ccccc3)CC2)cc1 | 0 | 0 | - | 0[12.7 µM] | 0 | 0
COc1ccc(NC(=O)CCS(=O)(=O)c2cc3c4c(c2)CCN4C(=O)CC3)cc1OC | - | 0 | - | 0 | 0 | 0
Cc1ccc(SSc2cc(C)ccc2N)c(N)c1 | - | 50µM | 0 | ? | 7.9µM | 14µM
CCOc1ccc(CNC(=O)CN2C(=O)C(c3ccccc3)Oc3cccnc32)cc1 (configuration not stated) | 0 | 71µM | - | 0 | 0 | 0
O=[N+]([O-])c1ccc(S(=O)(=O)N/N=C/c2ccsc2)cc1 | 0 | ? | - | 44.7µM | 0 | 0
COc1ccccc1CCC(=O)N1CCN(S(=O)(=O)c2cc(C(F)(F)F)ccc2Cl)CC1 | - | 0 | 0 | 8.91µM | 0 | 0
CCc1cnc2c(c1SCC(=O)N1CCCCC1)c(=O)n(C)c(=O)n2C | - | 0 | - | 0 | 0 | 0
Cc1ccc(O)c(NC2=C(Cl)C(=O)N(Cc3ccccc3)C2=O)c1 | 7.1µM | 45µM | ? | 6.3µM | 4µM | 16µM
CCc1cc2c(nc1CC)CCN(CC/C(C)=N/O[C@@H](C)c1cc(-c3c(C)cc(C)cc3C)no1)C2 | ? | ? | 0 | 35.5µM | - | -
O=[N+]([O-])c1cc(Cl)c2cccnc2c1O | 0 | 18µM | 32µM | 35µM | 20µM | ?
O=C(CN1C(=O)NC(c2ccccc2)(c2ccccc2)C1=O)Nc1ccc(N2CCOCC2)cc1 | - | - | 0 | - | ? | ?
COc1ccc(NC(=O)CSC2=Nc3ccccc3C3=NC(CC(=O)NCc4ccc(F)cc4)C(=O)N23)cc1 (configuration not stated) | - | 0 | - | 0 | 0 | 0
COc1ccc(-c2c(=O)n(OCc3ccccn3)c3ccccc3[n+]2[O-])cc1OC | 0 | 0 | 0 | ? | 0 | 0
COc1ccc(S(=O)(=O)N(CCC(N)=O)Cc2ccco2)cc1OC | 0 | 0 | 0 | - | ? | 0
CCOc1cc(/C=C2\C(=O)ON=C2c2ccccc2)ccc1OC | 28.2µM | 0 | - | 0[2.33 µM] | 0 | 0
Cc1ccccc1NC(=O)CSc1[nH]c(=O)cc(C)c1C#N | 22µM | 0 | 0 | 14µM | 0 | 0
O=S(=O)(Nc1cccc2cccnc12)c1cccs1 | - | - | - | - | 79.4µM | 0
O=C(O)c1cccc(NC(=O)c2cn(-c3ccccc3)nc2-c2ccc([N+](=O)[O-])cc2)c1 | 0 | ? | 0 | - | 0 | 0
COc1ccc(C)cc1Nc1nc(N)c2cc(OC)c(OC)cc2n1 | 0 | ? | - | ? | ? | 0
O=C(NC1CCCC1)c1cc(S(=O)(=O)N2CCOCC2)c(Cl)cc1Cl | 0 | 0 | 0 | 0 | 0 | 0
CCCCn1c(N)c(N(CCC(C)C)C(=O)C2CCCC2)c(=O)[nH]c1=O | - | 0 | 0 | 20µM | 0 | 0
COc1cc(C2C(=O)N(C3CCCCCC3)CC(=O)N2Cc2ccccc2)ccc1OC(C)C (configuration not stated) | - | 0 | - | 0 | 0 | 0
COc1ccc(CCn2c(N)c(C(=O)NCc3ccco3)c3nc4ccccc4nc32)cc1OC | 45µM | 0 | 0 | 0 | 0 | 0
C=C1CC[C@@H]2O[C@@]2(C)CC[C@H]2[C@H]1CC2(C)C | 0 | - | - | - | - | -
SMILES | Sfp PPTase inh | BAZ2B inh | L3MBTL1 inh | G9a inh | JMJD2A Tudor | HP1b chromo inh
C#CCOCCOCCOCCNc1nc(N2CCN(C(=O)C([C@@H](C)CC)n3cc(C(N)Cc4ccc(O)cc4)nn3)CC2)nc(N2CCN(C(=O)[C@H](CCC(=O)O)n3cc(C(N)CO)nn3)CC2)n1 (some centres not stated) | 0 | 50.1µM | 0 | ? | 56.2µM | 0
CC(CN1CCN(C/C=C/c2ccccc2)CC1)c1ccccc1 (configuration not stated) | 0 | ? | 0[2.29 µM] | 0[0.501 µM] | 12.6µM | 0
CCOC(=O)c1cc(-c2ccc(OC)cc2)n(CCC(=O)NCCc2ccccc2)c1C | - | 0 | - | 0 | ? | 0
S=c1[nH]nc(-c2ccccc2)n1/N=C/C=C/c1ccco1 | 50µM | ? | ? | 1.3µM | 20µM | 0
CC(C)CCNc1c(-c2cccs2)nc2ccccn12 | 0 | 0 | 0 | 45µM | 0 | 0
Cc1ccc(SCCOCCN2CCc3ccccc3C2)cc1 | 0 | 0 | 0 | ? | 40µM | ?
O=C(NCCc1cn2ccsc2n1)C1CCCCC1 | 0 | 0 | 0 | 0 | 0 | 0
Cc1c(Cc2c(C)n(C)n(-c3ccccc3)c2=O)c(=O)n(-c2ccccc2)n1C | 0 | 0 | 0 | 0 | 0 | 0
O=C(O)CCCNC(=O)CC1S/C(=N/N=C/c2ccccc2O)NC1=O (configuration not stated) | 0 | 50µM | - | 0 | 0 | 0
COc1ccc(C2C(=O)N(C3CCC(C)CC3)CC(=O)N2C2CCCCC2)cc1OC (configuration not stated) | - | 0 | - | 0 | 0 | 0
O=c1cc(-c2ccccc2Cl)oc2c([N+](=O)[O-])c(O)cc(O)c12 | 0 | ? | 0 | 50.1µM | 0 | 0
COc1cc(CNC2CCCC2)cc(OC)c1OC | 0 | 0 | - | 0[12.7 µM] | 0 | 0
CC1=C(C(=O)Nc2ccc(Cl)cc2)C(C(C)C)n2nc(SCc3cccc(C)c3)nc2N1 (configuration not stated) | - | 0 | - | 0 | 0 | 0
COC(=O)c1[nH]c2ccc(Br)cc2c1NC(=O)CN1CCCc2ccccc21 | 0 | 0 | 0 | 0 | 0 | 0
N#Cc1cc2ccccc2n2nnnc12 | 0 | 0 | - | 50µM | 0 | 0
Cc1ccc(OCCSc2ncccn2)c(C)c1 | 0 | 0 | 0 | 0 | 0 | 0
O=[N+]([O-])c1ccccc1/C=C/C=N/n1c(-c2ccccc2F)n[nH]c1=S | 28µM | ? | ? | 1.8µM | 45µM | ?
COC(=O)CNc1c(-c2ccccn2)nc2ccc(Br)cn12 | 28.2µM | ? | 0 | ? | 0 | 0
COc1cc(-c2nc3ccc4ccccc4c3c3c2CCC3)cc(OC)c1OC | ? | 0 | 0 | 0[12.7 µM] | 0 | 0
O=C(Nc1nnc(S(=O)(=O)N2CCCCCC2)s1)c1ccccc1Br | 0 | 14.1µM! | 0 | 10µM | 12.6µM! | 0
COc1cccc(CNC(=O)CN2C(=O)N(c3ccc(C)cc3C)S(=O)(=O)c3ccccc32)c1OC | - | 0 | - | 0 | 0 | 0
Cc1cc(C)c(C(=O)N2CCCC(Nc3ccc(F)cc3)C2)o1 (configuration not stated) | 0 | ? | - | 79µM | 0 | 0
Cc1cc(Cl)ccc1NC(=O)CN1C(=O)C(=O)c2ccccc21 | - | 0 | - | 0 | 0 | 0
CCOC(=O)C1CCC(CN(Cc2c(Cl)cccc2Cl)S(=O)(=O)c2ccc(Cl)cc2)CC1 (configuration not stated) | - | 0 | - | 0 | 0 | 0
COC(=O)c1c(NC(C)=O)sc(C(=O)Nc2ccccc2F)c1C | 71µM | 0 | 0 | - | ? | 0
CCC1CCC2(C1)N=C(Nc1nc3ccccc3o1)NC1=C2C(=O)CCC1 (configuration not stated) | - | - | - | - | 0 | -
CCn1c(C(=O)N2CCC(C(=O)NCCc3ccc(OC)cc3OC)CC2)cc2sccc21 | - | 0 | - | 0 | 0 | 0
